An excerpt weighted towards active compounds, which were near 2% of everything screened.
JMJD2E inh: qHTS Assay for Inhibitors of Human Jumonji Domain Containing 2E (JMJD2E) | Lysine-specific demethylase 4E (Homo sapiens), B2RXH2 | JMJD2E catalytic domain, FDH-coupled NADH fluorescence (FDH is formaldehyde dehydrogenase) | Potency, µM (highest dose often 57.1 µM), hits mostly inhibitors | 230,000 compounds, 1.6% hits; active = well fitted inhibition curve with a large enough effect, not every such curve was filed as active; inconclusive = small, poorly fitted or top-dose-only effect, or another doubt; inactive = no such curve, though single readings can be large or run the other way; note: nearly all actives have a fitted effect of over 50% in size
Target sequence (B2RXH2 1-337 limits assumed): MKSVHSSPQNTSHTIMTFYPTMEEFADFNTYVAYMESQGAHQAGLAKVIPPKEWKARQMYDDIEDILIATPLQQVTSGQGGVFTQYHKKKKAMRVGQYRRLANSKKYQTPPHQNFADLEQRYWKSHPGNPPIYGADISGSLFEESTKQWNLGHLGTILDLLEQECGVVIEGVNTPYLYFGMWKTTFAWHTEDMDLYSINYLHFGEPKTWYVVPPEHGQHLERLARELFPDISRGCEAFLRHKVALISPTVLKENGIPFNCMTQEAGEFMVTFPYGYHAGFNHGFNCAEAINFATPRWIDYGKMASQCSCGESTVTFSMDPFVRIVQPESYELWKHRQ
CtBP-E1A inh: qHTS Assay for Inhibitors of the CtBP/E1A Interaction. AlphaScreen GST-E1A/His-CtBP binding, 1536-well; hits give low values. activity change, % (concentration not given with the values). 340,000 compounds, 0.49% hits. AID 651724, 2012
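Homogeneous bead-based format: GST-tagged E1A captured on glutathione donor beads, His-tagged CtBP on nickel acceptor beads; compounds precede bead addition by 2 h at 37 °C.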
KCNH2 3.1 block: qHTS for Inhibitors of KCHN2 3.1: Mutant qHTS. Potassium voltage-gated channel subfamily H member 2, brain isoform KCNH2 3.1 (human). U2OS KCNH2 3.1, thallium flux FluxOr; hits give low values. activity change, % (tested at about 1.8 µM). 340,000 compounds, 0.95% hits. AID 720553, 2013;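 active = maximum activity change below -70%; inconclusive = maximum activity change from -70% to -50%; inactive = maximum activity change above -50%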;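 note: thallium influx rate constant from kinetic fluorescence after stimulation buffer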
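FluxOr-based Tl+ influx in U2OS cells transduced with KCNH2 3.1 virus; rate constants normalized to DMSO controls.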
KCNH2 WT inh: qHTS for Inhibitors of KCHN2 3.1: Wildtype qHTS | U2OS, BacMam KCNH2, thallium flux FluxOr; hits give low values | activity change, % at 1.84 µM | 340,000 compounds, 0.37% hits | AID 720551, 2013;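 active = maximum activity change below -70%; inconclusive = maximum activity change between -70% and -50%; inactive = maximum activity change above -50%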
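U2OS cells transduced with wild-type KCNH2 virus are loaded with FluxOr dye for 45 min, and thallium flux is measured in kinetic reads before and after stimulation buffer. Rate constants are normalized to DMSO controls.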
Six1-Eya2 inh: qHTS Assay for Inhibitors of the Six1/Eya2 Interaction; activity change, % (concentration not given with the values); AID 651725, 2012; AlphaScreen GST-Six1/His-Eya2 binding, biochemical; hits give low values; 360,000 compounds, 0.56% hits
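AlphaScreen with GST-Six1 and His-Eya2 (5X mix: 250 nM and 500 nM), glutathione donor and nickel acceptor beads; buffer 50 mM Tris pH 8.0, 300 mM NaCl, 1 mM TCEP; 1 h at 37 C in the dark.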
Numbers stand for hits; 0 = inactive; ? = inconclusive; - = no result given. Cut-off read from the data, not from the text of the source, unless noted: active = activity change below about -65%; inconclusive = mostly about -30% to -63%; inactive = weaker than that.

SMILES	JMJD2E inh	CtBP-E1A inh	KCNH2 3.1 block	KCNH2 WT inh	Six1-Eya2 inh
CC(C)Sc1nc2ccc(Br)cc2[nH]1	0	0	0	0	0
Cc1cc(C(=O)N/N=C/c2ccc(Cl)c([N+](=O)[O-])c2)c(C)n1-c1ccc(F)cc1	22µM	0	0	0	0
Cc1cccn2c(=O)c(/C=C(\C#N)S(=O)(=O)c3ccccc3)c(N3CCN(C)CC3)nc12	0	0	0	0	0
CCOc1ccccc1CNC(=O)c1ccccc1NC(=O)C1=CSCCO1	-	-	0	0	0
Cc1[nH]c(=O)c(C#N)c(C)c1CCC(=O)N(C)CC(=O)Nc1ccc(Cl)c(Cl)c1	-	0	0	0	0
Cc1c(C(=O)Nc2ccc(Cl)cc2)c2ccccn2c1CCc1ccncc1	0	?	?	0	0
CN(C)c1ccc(C(=O)C(O)c2ccccc2)cc1 (stereo not given)	?	0	0	0	0
O=C(CNC(=O)c1ccccc1Br)N/N=C/c1ccccc1O	25.1µM	?	0	0	-65.2
Cc1cc(-c2ccccc2)nc(=O)[nH]1	0	0	-192.5	-166.9	0
O=C(NCCN1CCN(C(=O)c2ccc(Br)cc2)CC1)c1ccc(Br)cc1	-	0	-82.6	0	0
c1ccc(OCCN2CCNCC2)cc1	-	0	0	0	0
O=C(C1=C[C@H](C2CC2)C[C@H](OCCCCO)O1)N1CCOCC1	0	0	0	-89	0
Cc1ccc(CN2CCN(Cc3cccn3-c3nccs3)CC2CCO)cc1 (stereo not given)	0	0	-88	0	0
CN1CCCN(C(c2ccccc2)c2ccc(Cl)cc2)CC1 (stereo not given)	?	0	-99	0	0
Cc1cc2nc3n(c2cc1C)CC1CC(C(=O)NCCc2cccs2)N(C)C31 (stereo not given)	0	0	0	0	0
CCC(C)[C@@H](N)C(=O)N/N=C/c1cccc2nccnc12 (stereo not given in full)	?	-71.1	0	0	-87.4
COc1c(C)cc(Br)cc1C(=O)Nc1cccc(NC(=O)c2ccco2)c1	0	0	0	0	0
CCCCc1ccc(-c2nn[nH]n2)nc1	-	?	0	0	-81.4
COc1ccc(OCCn2c(=N)n(CCO)c3ccccc32)cc1	0	0	0	0	0
CCN(CC)CC(O)COc1ccccc1C(=O)CCc1ccccc1 (stereo not given)	0	0	-71.1	0	0
COc1ccccc1NC(=O)CN(Cc1ccco1)C(=O)c1cc(Cl)c(OC)c(OC)c1	-	0	0	0	0
O=c1oc2ccccc2cc1-c1nc2ccccc2o1	?	0	0	0	0
O=C(CN1CCN(CC(=O)Nc2ccc(OCc3ccccc3)cc2)CC1)Nc1ccc(F)cc1	-	0	-94	-103	0
Nc1ccc(Sc2nc3ccccc3[nH]2)cc1	0	0	0	-83.6	0
Cc1ccc(C)c(-n2cc(CNCCCn3cccn3)c(-c3ccccc3)n2)c1	0	0	0	0	0
SMILES	JMJD2E inh	CtBP-E1A inh	KCNH2 3.1 block	KCNH2 WT inh	Six1-Eya2 inh
Cc1cccc(CCN(CC(=O)NCc2ccc(F)cc2)C(=O)c2csnn2)c1	-	0	-108	0	0
CCOC(=O)N1CCC(=NNS(=O)(=O)c2cccc([N+](=O)[O-])c2)CC1	0	0	-71	0	0
COc1c(C)cc(C(=O)C2CCCN(Cc3c(C)n(C)n(-c4ccccc4)c3=O)C2)cc1C (stereo not given)	0	0	?	0	0
CN1CCN(C(c2ccccc2)c2ccccc2)CC1	0	0	0	0	0
OC(CNCC1CCCO1)Cn1c2ccccc2c2ccccc21 (stereo not given)	0	0	0	0	0
COC(=O)c1cccc(NC(=O)Nc2ccc(Cl)cc2Cl)c1	0	0	0	0	0
O=C(NCc1ccc(N2CCCC2=O)cc1)Nc1cccc2ccccc12	0	0	0	0	0
OC(CN1CCN(C(c2ccccc2)c2ccccc2)CC1)c1ccccc1 (stereo not given)	-	0	0	0	0
CCOc1ccccc1NC(=O)c1ccc(OCC)c([N+](=O)[O-])c1	0	0	0	0	0

Screens from PubChem BioAssay.
